Here are results for five molecules from PubChem BioAssay.

The nature of assay [1]: compounds binding Alexa647 anti-His antibody – biochemical, small-molecule microarray, 635 nm fluorescence, artefact control for SMM control protein annotation, primary screen (AID 1128).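 Note: score merges feature fluorescence with signal-to-noise for each printed compound spot.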 The note with it: higher = more signal.
In assay [2] the test system is Human papillomavirus type 1a E7 protein (residues 1-88). Nature of the assay: HPV1a E7 small-molecule binders, primary screen, biochemical, small-molecule microarray, residues 1-88, 635 nm (AID 1129). To be noted: small-molecule microarray binding, fluorescence 635 nm; higher = more signal.
Assay [3] concerns the target Focal adhesion kinase 1 (Homo sapiens) (UniProt Q05397). The experiment in a line: PTK2 protein binding on printed compound slides – biochemical, small-molecule microarray, 635/667 nm fluorescence, BSA, DTT, primary screen (AID 1130).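 Note: composite of spot emission at 667 nm and signal to noise over triplicate slides.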 The note with it: 635 nm fluorescence, higher = more signal.
The test system of assay [4] is Fibrinogen (Alexa647-labelled). The experiment in a line: Alexa647-fibrinogen binding to printed small molecules – biochemical, small-molecule microarray, 635/667 nm fluorescence, artefact control for SMM control-protein annotation, profiling panel (AID 1131).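 Note: z-score merges 667 nm fluorescence with per-spot signal-to-noise over triplicate slides.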 The note with it: fibrinogen-A647 binding fluorescence, higher = more signal.
Assay [5] concerns the target Follistatin (Homo sapiens) (UniProt P19883). The experiment in a line: FST protein binding to printed compounds – biochemical, small-molecule microarray, 635/667 nm fluorescence, primary screen (AID 1132). The note with it: 635 nm fluorescence, higher = more signal.
For assay [6], the target named is Fibroblast growth factor 2 (Homo sapiens) (UniProt P09038). The experiment in a line: basic fibroblast growth factor binding to printed compounds – biochemical, small-molecule microarray, 635/667 nm fluorescence, primary screen (AID 1133). To be noted: FGF2, fluorescence 635/667, higher = more signal.
Sequence of Fibroblast growth factor 2 (Homo sapiens) (P09038 whole entry, looked up): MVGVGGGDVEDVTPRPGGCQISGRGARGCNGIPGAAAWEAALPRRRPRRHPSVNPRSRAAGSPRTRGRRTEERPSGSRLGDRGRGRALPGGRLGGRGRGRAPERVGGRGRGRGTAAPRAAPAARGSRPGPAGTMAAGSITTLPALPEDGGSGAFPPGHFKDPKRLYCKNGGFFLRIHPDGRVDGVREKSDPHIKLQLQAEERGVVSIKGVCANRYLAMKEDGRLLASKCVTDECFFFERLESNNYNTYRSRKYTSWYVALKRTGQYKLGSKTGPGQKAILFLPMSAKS
The nature of assay [7]: JC-1 mitochondrial potential readout, lung cancer cells – cell-based, A549, JC-1 fluorescence, basal, 24 h, 100 nL, profiling panel (AID 1138).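 Note: A549 lung adenocarcinoma cells under basal conditions with no added stimulus; test concentration not given here.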 The note with it: higher = more signal.
Another assay relates to Lefty1. The experiment in a line: Lefty1 protein binding to printed compounds – biochemical, small-molecule microarray, 635/667 nm fluorescence, primary screen (AID 1139). To be noted: fluorescence 635/667, higher = more signal.
Assay [8] concerns wheat germ agglutinin (Triticum aestivum), Alexa647-labelled. The experiment in a line: Alexa647-WGA lectin binding to printed small molecules – biochemical, small-molecule microarray, 635/667 nm fluorescence, artefact control for SMM control-protein annotation, profiling panel (AID 1140).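 Note: score merges 667 nm feature emission with signal to noise over triplicate slides.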 The note with it: WGA-A647 binding, 635 nm fluorescence, higher = more signal.
The target of assay [9] is Luciferin 4-monooxygenase (Photinus pyralis) (UniProt P08659). The experiment in a line: inhibition of purified Photinus pyralis luciferase – biochemical, luminescence, purified enzyme, 2006 set, primary screen (AID 1141).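 Note: cell-free assay with purified firefly luciferase at 100 ng per well in PBS; test concentration not given here.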 The note with it: purified firefly luciferase, SteadyGlo luminescence, 30 min; higher = more signal, called active from +8 up or from −8 down.
Sequence of Luciferin 4-monooxygenase (Photinus pyralis) (P08659 whole entry, looked up): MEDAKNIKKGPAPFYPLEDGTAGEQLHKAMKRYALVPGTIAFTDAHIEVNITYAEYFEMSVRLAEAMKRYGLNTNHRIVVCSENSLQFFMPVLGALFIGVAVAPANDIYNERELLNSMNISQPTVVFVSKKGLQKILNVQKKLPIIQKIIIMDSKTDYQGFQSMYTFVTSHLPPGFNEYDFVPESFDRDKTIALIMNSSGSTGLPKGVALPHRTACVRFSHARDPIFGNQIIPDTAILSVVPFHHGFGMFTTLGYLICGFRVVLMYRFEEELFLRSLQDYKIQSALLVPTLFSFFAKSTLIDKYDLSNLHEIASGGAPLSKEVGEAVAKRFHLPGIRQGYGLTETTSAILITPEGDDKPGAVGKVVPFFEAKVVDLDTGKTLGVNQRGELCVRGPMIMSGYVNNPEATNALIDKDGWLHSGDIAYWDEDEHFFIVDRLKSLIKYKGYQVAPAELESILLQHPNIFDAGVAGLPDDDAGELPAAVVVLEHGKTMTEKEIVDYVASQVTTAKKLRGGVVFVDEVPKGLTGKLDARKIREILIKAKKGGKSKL
The subject of assay [10] is Wnt5a (protein binding on small-molecule microarray). Nature of the assay: small molecules binding Wnt5a protein – biophysical, small-molecule microarray, 635/667 nm fluorescence, primary screen (AID 1142).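 Note: fluorescence read at 667 nm with signal to noise per printed feature.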 The note with it: 635 nm fluorescence, higher = more signal.
The nature of assay [11]: ATP-based viability of Huh7 replicon cells – cell-based, CellTiter-Glo luminescence, basal, 48 h, cytotoxicity control for HCV replication inhibitor project, primary screen (AID 1143).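 Note: Huh7 hepatoma cells carrying a hepatitis C replication reporter with no stimulus; test concentration not given here.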 The note with it: higher = more signal, called active from +8 up or from −8 down.
A short description of assay [12]: Pseudomonas biofilm growth suppression – PAO1 strain, BacTiter-Glo luminescence, LB-PBS, primary screen (AID 1144). The note with it: P. aeruginosa PAO1 biofilm, 12 h, higher = more signal.
A short description of assay [13]: basal CRE-LacZ reporter activity in PC12 – cell-based, unstimulated, primary screen (AID 1145). To be noted: no forskolin, luminescence, 4.5 h, higher = more signal, called active from +8 up or from −8 down.
Assay [14] can be described thus: forskolin-driven CRE-LacZ activity in PC12 – cell-based, CRE-LacZ reporter, forskolin-stimulated, primary screen (AID 1146).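 Note: PC12 cells with 6xCRE LacZ reporter stimulated by forskolin 10 µM; beta-galactosidase reporter signal reflecting CREB driven transcription.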 To be noted: luminescence, 4.5 h, higher = more signal, called active from +8 up or from −8 down.
For assay [15], the target named is Streptavidin (Streptomyces avidinii) (UniProt P22629). Nature of the assay: compounds binding control protein streptavidin – biophysical, small-molecule microarray, 635/667 nm fluorescence, artefact control for SMM compound annotation, primary screen (AID 1147).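 Note: signal reflects streptavidin binding to arrayed compounds as a control protein.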 To be noted: higher = more signal.
Sequence of Streptavidin (Streptomyces avidinii) (P22629 whole entry, looked up): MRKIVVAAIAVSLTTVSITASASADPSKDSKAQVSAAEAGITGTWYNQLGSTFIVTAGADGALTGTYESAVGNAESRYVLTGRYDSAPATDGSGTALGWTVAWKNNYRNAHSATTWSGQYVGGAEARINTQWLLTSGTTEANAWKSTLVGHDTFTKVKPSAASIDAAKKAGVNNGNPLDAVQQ
Assay [16] is described as follows: probe aInhba binding on compound microarray – biochemical, small-molecule microarray, 635/667 nm fluorescence, primary screen (AID 1148).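 Note: score merges 667nm spot fluorescence with signal-to-noise for antibody binding to printed compounds.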 The note with it: higher = more signal.
Assay [17] addresses Torsin-1A (Homo sapiens) (UniProt O14656). The experiment in a line: TOR1A wild-type binding on microarray – cell lysate, small-molecule microarray, lysate, 635/667 nm, primary screen (AID 1149). To be noted: COS7 hTOR1A-WT lysate, 635 nm fluorescence, higher = more signal.
The target is the same in assay [18]. Nature of the assay: torsin A mutant lysate binding on microarrays – cell lysate, small-molecule microarray, COS7 lysate, 635/667 nm fluorescence, primary screen (AID 1150).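 Note: score pools 667 nm emission and signal to noise measuring lysate protein binding.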 The note with it: COS7 hTOR1A mutant lysate, 635 nm fluorescence, higher = more signal.
In assay [19] the test system is Sonic hedgehog protein (Shh). The experiment in a line: Sonic hedgehog microarray binding compounds – biochemical, small-molecule microarray, 635/667 nm fluorescence, primary screen (AID 1151).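 Note: Shh protein binding to compounds spotted on small-molecule microarray slides; score combines spot fluorescence intensity with signal-to-noise across triplicate slides.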 The note with it: 635 nm fluorescence, higher = more signal.

Calls of active or inactive are those of the source. Unless noted, the rule behind the calls is not given here.

Sequence of Torsin-1A (Homo sapiens) (O14656 whole entry, looked up): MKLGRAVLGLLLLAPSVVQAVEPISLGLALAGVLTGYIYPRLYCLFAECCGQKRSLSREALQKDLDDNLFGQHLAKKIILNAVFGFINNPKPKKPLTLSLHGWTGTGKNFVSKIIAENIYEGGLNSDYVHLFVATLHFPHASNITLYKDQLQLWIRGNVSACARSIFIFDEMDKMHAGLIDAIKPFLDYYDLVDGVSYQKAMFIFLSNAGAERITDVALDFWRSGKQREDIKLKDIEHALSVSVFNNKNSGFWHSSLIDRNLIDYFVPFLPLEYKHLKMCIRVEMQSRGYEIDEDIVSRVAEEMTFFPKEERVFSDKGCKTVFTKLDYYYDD
Sequence of Focal adhesion kinase 1 (Homo sapiens) (Q05397 whole entry, looked up): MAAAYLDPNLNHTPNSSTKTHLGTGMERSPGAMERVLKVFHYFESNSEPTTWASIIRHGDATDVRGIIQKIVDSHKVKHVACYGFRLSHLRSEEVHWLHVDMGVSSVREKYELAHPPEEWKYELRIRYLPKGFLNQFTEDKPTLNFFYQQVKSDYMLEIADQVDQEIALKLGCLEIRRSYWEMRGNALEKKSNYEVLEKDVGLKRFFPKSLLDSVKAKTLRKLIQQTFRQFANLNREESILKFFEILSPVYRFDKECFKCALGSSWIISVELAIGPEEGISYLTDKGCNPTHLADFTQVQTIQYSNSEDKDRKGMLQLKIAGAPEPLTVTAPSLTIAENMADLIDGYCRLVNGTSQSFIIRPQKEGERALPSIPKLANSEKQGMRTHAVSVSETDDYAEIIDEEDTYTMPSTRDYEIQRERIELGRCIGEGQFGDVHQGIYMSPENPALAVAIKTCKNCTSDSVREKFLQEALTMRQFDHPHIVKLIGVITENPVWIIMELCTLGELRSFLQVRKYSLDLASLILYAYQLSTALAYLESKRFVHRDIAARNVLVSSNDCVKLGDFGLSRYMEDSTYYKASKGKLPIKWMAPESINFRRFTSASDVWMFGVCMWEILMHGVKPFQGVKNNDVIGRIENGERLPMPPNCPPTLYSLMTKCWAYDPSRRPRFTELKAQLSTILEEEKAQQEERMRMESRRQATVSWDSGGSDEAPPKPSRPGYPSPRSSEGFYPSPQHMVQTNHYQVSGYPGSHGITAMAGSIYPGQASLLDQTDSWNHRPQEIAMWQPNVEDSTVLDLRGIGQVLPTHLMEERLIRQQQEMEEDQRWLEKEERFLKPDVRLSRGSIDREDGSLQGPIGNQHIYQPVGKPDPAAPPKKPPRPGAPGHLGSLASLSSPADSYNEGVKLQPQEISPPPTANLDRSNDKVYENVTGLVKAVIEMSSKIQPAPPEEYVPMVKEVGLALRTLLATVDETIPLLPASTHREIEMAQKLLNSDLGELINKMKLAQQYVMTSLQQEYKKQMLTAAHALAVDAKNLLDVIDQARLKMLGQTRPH
Sequence of Follistatin (Homo sapiens) (P19883 whole entry, looked up): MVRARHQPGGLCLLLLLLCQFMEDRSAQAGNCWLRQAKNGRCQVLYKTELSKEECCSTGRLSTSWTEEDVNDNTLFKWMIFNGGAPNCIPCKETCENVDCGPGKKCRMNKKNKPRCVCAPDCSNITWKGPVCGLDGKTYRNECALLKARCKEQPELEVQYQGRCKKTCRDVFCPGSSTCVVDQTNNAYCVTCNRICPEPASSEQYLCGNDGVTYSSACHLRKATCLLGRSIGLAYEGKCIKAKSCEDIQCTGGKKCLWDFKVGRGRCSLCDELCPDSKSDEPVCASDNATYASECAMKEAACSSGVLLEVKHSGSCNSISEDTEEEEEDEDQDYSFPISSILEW

For `COc1ccc([Si](C)(C)[C@H]2[C@H](CCO)O[C@@]3(C(=O)N(Cc4ccc(N5CCOC5=O)cc4)c4ccccc43)[C@@H]2C)cc1`, the composite z-score was 0.965 in assay [1]; 0.516 in assay [2]; 0.5 in [3]; 0.45 in assay [4]; -0.11 in [5]; -0.271 in assay [6]. The composite z-score in the assay on Lefty1 is 0.263; in assay [8], 0.433; in [10], -0.159; in assay [15] it was 0.346; in assay [16], -0.0791; with Torsin-1A (Homo sapiens) [17], 0.216. Besides, the composite z-score stood at 0.0362 with Torsin-1A (Homo sapiens) [18] and 0.397 in assay [19]. Further, the z-score is 0.533 in assay [7]; -0.605 (inactive) in [9]; -3.29 (inactive) in assay [11]; -0.232 (inactive) in assay [12]; 2.2 (inactive) in [13]; -2.06 (inactive) in [14].

Consider `CC(c1ccccc1)C(O)C1C=CC2C(=O)N(c3ccccc3)C(=O)C2N1Nc1ccc(C#N)cc1` (stereo not given), for which the composite z-score in [1] came to 2.19; in assay [2] it was 1.22; in assay [3] it was 0.648; in assay [4] it was 0.993; in assay [5], 1.12; in [6], 0.329. For the same molecule, the composite z-score in the assay with Lefty1 is 1.12; in [8] it was 0.772; in [10] it was 0.644; in assay [15], 0.17; in assay [16] it was 0.179; with Torsin-1A (Homo sapiens) [17], 0.618. Further, the values for the composite z-score (with Torsin-1A (Homo sapiens) [18]; in [19]) were 0.739 and 1.18, respectively. Further, the z-score in assay [7] was 1.03; in assay [9], -0.424 (inactive); in [11] it was -0.661 (inactive); in [12], -1.26 (inactive); in [13], -0.136 (inactive); in assay [14], 0.721 (inactive).

`CCCCN1CC=CC23O[C@@H]4/C=C\CCC(C)OC(=O)C4[C@H]2C(=O)N(C(C)CO)[C@@H]3C1=O` (stereo not given in full): the composite z-score was -0.0307 in [1]; -1.41 in assay [2]; 0.578 in assay [3]; -0.526 in assay [4]; -0.16 in [5]; -0.379 in assay [6]. Further, the composite z-score in the assay on Lefty1 is -0.034; in assay [8], -0.128; in assay [10] it was -0.0151; in assay [15], -0.447; in assay [16], -0.161; with Torsin-1A (Homo sapiens) [17], -0.185. For the same molecule, the composite z-score in the assay with Torsin-1A (Homo sapiens) [18] was -1.01; in [19] it was -0.0387. In addition, the z-score in assay [7] was 0.256; in assay [9], -0.762 (inactive); in [11], 0.24 (inactive); in assay [12], -0.297 (inactive); in assay [13], -0.497 (inactive); in assay [14] it was -0.21 (inactive).

Consider `[N-]=[N+]=NCc1ccccc1C[C@]1(C(=O)O)COC(c2ccc(OCCCO)cc2)=N1`, for which the composite z-score in assay [1] was -0.615; in assay [2], -1.13; in assay [3], -0.217; in assay [4], -2.49; in assay [5], -0.21; in assay [6], -0.855. The composite z-score was -0.212 in the assay on Lefty1; -0.0491 in assay [8]; -0.333 in assay [10]; -0.878 in assay [15]; -0.13 in assay [16]; 0.861 with Torsin-1A (Homo sapiens) [17]. In addition, the composite z-score in the assay with Torsin-1A (Homo sapiens) [18] was 0.0486; in [19], -1.03. Besides, the z-score was -0.103 in assay [7]; -0.536 (inactive) in assay [9]; 0.432 (inactive) in assay [11]; 0.475 (inactive) in assay [12]; -0.426 (inactive) in [13]; -0.916 (inactive) in [14].

As to `O=C1N(Cc2ccccc2)c2ccccc2[C@H]2OC(c3ccc(OCCCO)cc3)=N[C@@]12Cc1ccccc1`, the composite z-score in [1] was 2.1; in assay [2], 1.19; in assay [3], 0.6; in [4], 0.696; in assay [5], 1.35; in assay [6], 1.52. For the same molecule, the composite z-score with Lefty1 was 0.584; in assay [8], 0.694; in [10] it was 0.806; in assay [15] it was 0.0454; in assay [16], 0.147; in the assay with Torsin-1A (Homo sapiens) [17], -0.0599. In addition, the composite z-score in the assay with Torsin-1A (Homo sapiens) [18] turned out to be 0.242; in assay [19], 1.64. In addition, the z-score in [7] is -1.4; in assay [9], -2.98 (inactive); in [11] it was -4.93 (inactive); in assay [12] it was -0.0376 (inactive); in assay [13] it was 0.708 (inactive); in assay [14] it was -1.07 (inactive).
